Data on 60 molecules can be found in the antibiotic and cytotoxicity screens of Wong et al. (2023).

Molecules are shown by their SMILES. Screen size: about 39,000 compounds; about 3,300 (8.5%) were called active. This excerpt belongs to a sample that is enriched for actives.

The subject of this experiment is HepG2. Nature of the experiment: cytotoxicity call (relative viability < 0.9). Particulars: 10 µM.
Take `C[C@H](CO)N1C[C@H](C)[C@@H](CN(C)C(=O)C2CC2)OCc2cn(nn2)CCCC1=O`: the cytotoxicity call was “inactive”.
Under `C[N+](C)(C)CCCC[C@@H]1NC(=O)[C@H]2C[C@@H](C(=O)NCc3ccc(F)cc3)[C@@H](c3ccc(O)cc3)N2C1=O` stands “inactive”; under `C[C@@H]1CN([C@@H](C)CO)C(=O)c2c(c3ccccc3n2C)-c2ccccc2CO[C@@H]1CN(C)Cc1ccc(O)cc1`, “inactive”; under `Cc1noc(C)c1S(=O)(=O)N(C)C[C@H]1OCCCC[C@H](C)Oc2ccc(NC(=O)Nc3ccc(C(F)(F)F)cc3)cc2C(=O)N([C@H](C)CO)C[C@@H]1C`, “inactive”.
Under `C[C@@H]1CN([C@@H](C)CO)C(=O)c2c(c3ccccc3n2C)-c2ccccc2CO[C@H]1CN(C)Cc1ccc(Oc2ccccc2)cc1` stands “inactive”; under `C[C@H](CO)N1C[C@H](C)[C@@H](CN(C)C(=O)Nc2ccc(F)cc2)Oc2ccc(NS(C)(=O)=O)cc2C1=O`, “inactive”; under `Cn1cnc(S(=O)(=O)N2C[C@H](O)COC[C@H]3O[C@H](CC(=O)NC4Cc5ccccc5C4)CC[C@@H]32)c1`, “inactive”.
As for `C[C@H]1CCCCO[C@H](CN(C)C(=O)NC2CCCCC2)[C@@H](C)CN([C@@H](C)CO)C(=O)c2cc(NS(=O)(=O)c3ccccc3)ccc2O1`, the entry is “inactive”.
`CC(C)(C)c1cc(NC(=O)Nc2ccc(-c3cn4c(n3)sc3cc(OCCN5CCOCC5)ccc34)cc2)no1`: the cytotoxicity call was “active”.
As for `C[C@H](CO)N1C[C@H](C)[C@@H](CN(C)C(=O)Nc2ccc(C(F)(F)F)cc2)Oc2ccc(NC(=O)Nc3ccc(F)cc3)cc2CC1=O`, the entry is “active”; as for `C[C@@H]1CCCCO[C@@H](CN(C)C(=O)c2ccccc2)[C@H](C)CN([C@@H](C)CO)C(=O)c2cc(NC(=O)Cc3ccccc3)ccc2O1`, “inactive”; as for `Cc1cccc(C(=O)O)c1O`, “inactive”.
For the molecule `C[C@@H]1CN([C@@H](C)CO)S(=O)(=O)c2ccc(C#Cc3ccc(F)cc3)cc2O[C@H]1CN(C)C(=O)CN(C)C`, the cytotoxicity call is “inactive”.
As for `CCn1cc(-c2ccnc3[nH]c(-c4cccc(CN(C)C)c4)cc23)c(-c2ccc(NC(=O)N(C)C)cc2)n1`, the entry is “active”; as for `Cc1ccc(S(=O)(=O)Nc2cccc3c2O[C@@H](CN(C)Cc2ccc(C(F)(F)F)cc2)[C@@H](C)CN([C@H](C)CO)C3=O)cc1`, “inactive”.
As for `Cc1ccc(S(=O)(=O)Nc2ccc3c(c2)C(=O)N([C@@H](C)CO)C[C@@H](C)[C@@H](CN(C)C(=O)Nc2cccc4ccccc24)OCCCC[C@H](C)O3)cc1`, the entry is “inactive”; as for `CC(=O)N[C@@H](Cc1ccccc1)C(=O)NN`, “inactive”; as for `C[C@@H]1CN([C@H](C)CO)C(=O)Cc2cc(NC(=O)Nc3cccc4ccccc34)ccc2O[C@@H]1CN(C)CC1CCCCC1`, “active”.
Consider `COc1ccc(CN(C)C[C@H]2Oc3ccc(NC(=O)CCCCCC(=O)Nc4ccccc4N)cc3C(=O)N([C@H](C)CO)C[C@H]2C)cc1`, for which the cytotoxicity call was “inactive”.
As for `Cc1noc(C)c1S(=O)(=O)Nc1ccc2c(c1)CC(=O)N([C@@H](C)CO)C[C@@H](C)[C@@H](CN(C)Cc1ccc(Oc3ccccc3)cc1)O2`, the entry is “active”; as for `C[C@H]1CCCCO[C@H](CN(C)S(=O)(=O)c2cccs2)[C@@H](C)CN([C@@H](C)CO)C(=O)c2cc(NC(=O)Nc3ccc(C(F)(F)F)cc3)ccc2O1`, “inactive”.
Under `C[C@H](CO)N1C[C@H](C)[C@@H](CN(C)C(=O)Nc2ccc3c(c2)OCO3)Oc2cc(C#Cc3cccnc3)ccc2S1(=O)=O` stands “inactive”; under `C[C@@H]1CN([C@H](C)CO)C(=O)Cc2cc(NC(=O)Nc3ccccc3)ccc2O[C@@H]1CN(C)Cc1ccc(C(F)(F)F)cc1`, “active”; under `Cn1c(=O)n2n(c1=O)[C@H](C1CC1)C=C1CN3[C@@H]([C@H](Cc4ccccc4)OC(=O)[C@@H]3Cc3ccc(N=[N+]=[N-])cc3)[C@@H]12`, “inactive”.
As for `[N-]=[N+]=NCCOCCNC(=O)CCCOc1ccc(CS(=O)c2nnc(-c3ccc(F)cc3)o2)nc1` (configuration not stated), the entry is “active”; as for `C[C@@H]1CCCCO[C@H](CN(C)S(=O)(=O)c2ccc(F)cc2)[C@@H](C)CN([C@H](C)CO)C(=O)c2cc(NC(=O)NC3CCCCC3)ccc2O1`, “active”.
For `C[C@H]1CCCCO[C@@H](CN(C)S(=O)(=O)c2ccc(Cl)cc2)[C@@H](C)CN([C@@H](C)CO)C(=O)c2cc(NS(=O)(=O)c3ccccc3)ccc2O1`, the cytotoxicity call was “inactive”.
Under `C=CC1=C(C)C(=Cc2[nH]c(Cc3[nH]c(C=C4NC(=O)C(C)=C4C=C)c(C)c3CCC(=O)O)c(CCC(=O)O)c2C)NC1=O` stands “inactive”.
As for `COc1ccc(NC(=O)N(C)C[C@H]2OCCCC[C@H](C)Oc3ccc(NC(=O)CCC(F)(F)F)cc3C(=O)N([C@@H](C)CO)C[C@@H]2C)cc1`, the entry is “inactive”.
As for `COCCOC(=O)N1C(=O)[C@@]2(c3cc(C#Cc4ccc(OC)cc4)ccc31)[C@H](C(=O)N1CCCCCCC1)[C@H]1C(=O)O[C@H](c3ccccc3)[C@H](c3ccccc3)N1[C@@H]2c1ccc(O)cc1`, the entry is “inactive”.
Turning to `COc1ccc(C#Cc2ccc3c(c2)O[C@H](CN(C)C(C)=O)[C@H](C)CN([C@H](C)CO)S3(=O)=O)cc1`, the cytotoxicity call was “inactive”.
Under `CCS(=O)(=O)N1C[C@]2(C1)CN([C@H](CO)c1c2c2ccc(cc2n1C)OC)C(=O)Nc1cccc(c1)F` stands “inactive”; under `CCCCCN1CC=C[C@@]23O[C@@H]4C=CCOC(=O)[C@@H]4[C@H]2C(=O)N(CCCO)[C@@H]3C1=O`, “inactive”.
Under `C[C@@H]1CCCCO[C@@H](CN(C)C(=O)Nc2cccc3ccccc23)[C@@H](C)CN([C@@H](C)CO)C(=O)c2cc(NC(=O)Nc3ccc(C(F)(F)F)cc3)ccc2O1` stands “inactive”; under `C[C@@H]1CCCCO[C@H](CN(C)Cc2ccc3c(c2)OCO3)[C@@H](C)CN([C@H](C)CO)C(=O)c2cc(NS(=O)(=O)c3ccc(Cl)cc3)ccc2O1`, “inactive”.
Turning to `C[C@H](CO)N1C[C@H](C)[C@H](CN(C)Cc2ccc(Cl)c(Cl)c2)OCCCC[C@H](C)Oc2ccc(NC(=O)C3CCCCC3)cc2C1=O`, the cytotoxicity call was “inactive”.
Under `C[C@@H]1CN([C@H](C)CO)C(=O)c2cccc(NC(=O)c3cnccn3)c2O[C@@H]1CN(C)Cc1ccc(C(=O)O)cc1` stands “inactive”; under `C[C@@H]1CN([C@H](C)CO)C(=O)c2cc(C#Cc3cccnc3)cnc2O[C@@H]1CN(C)S(=O)(=O)c1ccccc1F`, “inactive”; under `COc1ccc2nc(Cl)sc2c1`, “inactive”.
`CCOC(=O)N(C)C[C@H]1OCc2cn(nn2)CCCC(=O)N([C@@H](C)CO)C[C@H]1C`: the cytotoxicity call was “inactive”.
As for `Cc1ccc(S(=O)(=O)Nc2cccc3c2O[C@@H](CN(C)S(=O)(=O)c2ccc(F)cc2)[C@H](C)CN([C@H](C)CO)C3=O)cc1`, the entry is “inactive”; as for `CC(C)N1C[C@@H](C)[C@H](CN(C)S(=O)(=O)c2ccc(F)cc2)OCCCC[C@H](C)Oc2ccc(NC(=O)Nc3ccccc3)cc2C1=O`, “inactive”; as for `O=C1c2ccccc2C(=O)c2c1ccc(O)c2O`, “inactive”.
As for `COc1ccc(-c2coc3cc(O)ccc3c2=O)cc1`, the entry is “inactive”; as for `C[C@@H]1CN([C@H](C)CO)C(=O)c2c(c3ccccc3n2C)-c2ccccc2CO[C@@H]1CN(C)CC1CCCCC1`, “inactive”.
As for `C[C@@H]1CN([C@H](C)CO)C(=O)c2cccc(NC(=O)c3cnccn3)c2O[C@@H]1CN(C)S(=O)(=O)c1cccs1`, the entry is “inactive”; as for `C[C@H]1CN([C@@H](C)CO)C(=O)c2cccc(NS(=O)(=O)c3ccc(F)cc3)c2O[C@H]1CN(C)S(=O)(=O)c1ccccc1`, “inactive”; as for `C[C@@H]1CCCCO[C@@H](CN(C)C)[C@H](C)CN([C@H](C)CO)C(=O)c2cc(NC(=O)Nc3cccc4ccccc34)ccc2O1`, “inactive”.
Take `Cc1ccc(S(=O)(=O)Nc2ccc3c(c2)C(=O)N([C@H](C)CO)C[C@H](C)[C@@H](CN(C)Cc2ccc(Oc4ccccc4)cc2)O3)cc1`: the cytotoxicity call is “inactive”.
As for `C=CCOC(=O)[C@@H]1[C@H]2C(=O)O[C@H](c3ccccc3)[C@H](c3ccccc3)N2[C@H](c2ccc(OCCOC(=O)NCCCCCC(=O)NO)cc2)[C@]12C(=O)Nc1ccccc12`, the entry is “inactive”; as for `C[C@H]1CN([C@@H](C)CO)C(=O)c2cc(NC(=O)Cc3cn(C)c4ccccc34)ccc2O[C@@H]1CN(C)C(=O)Nc1cccc2ccccc12`, “inactive”; as for `CN(C)Cc1cn(CC[C@H]2CC[C@@H](NS(=O)(=O)c3ccccc3)[C@@H](CO)O2)nn1`, “inactive”.
As for `COc1ccc(S(=O)(=O)Nc2ccc3c(c2)C(=O)N([C@@H](C)CO)C[C@H](C)[C@H](CN(C)CC2CCCCC2)OCCCC[C@@H](C)O3)cc1`, the entry is “inactive”; as for `Cc1noc(C)c1S(=O)(=O)Nc1ccc2c(c1)CC(=O)N([C@H](C)CO)C[C@H](C)[C@@H](CN(C)S(=O)(=O)c1ccc(Cl)cc1)O2`, “inactive”.
Regarding `C[C@@H]1CN([C@H](C)CO)C(=O)Cc2cc(NC(=O)Cc3ccccc3)ccc2O[C@@H]1CN(C)Cc1ccc(Oc2ccccc2)cc1`, the cytotoxicity call was “active”.
With `C[C@H](CO)N1C[C@H](C)[C@H](CN(C)C(=O)Nc2ccc3c(c2)OCO3)Oc2ccc(NC(=O)Nc3ccc(C(F)(F)F)cc3)cc2CC1=O`, the cytotoxicity call was “inactive”.
As for `OCCN1CCN(c2ncnc3c2ncn3[C@H]2CN(Cc3cccc(C(F)(F)F)c3)C[C@@H](CO)O2)CC1`, the entry is “inactive”.
As for `COc1ccc(S(=O)(=O)N(C)C[C@H]2Oc3ccc(NC(=O)CCN4CCOCC4)cc3C(=O)N([C@@H](C)CO)C[C@@H]2C)cc1`, the entry is “inactive”; as for `C[C@@H]1CN([C@@H](C)CO)C(=O)c2cccc(NC(=O)Nc3ccc(C(F)(F)F)cc3)c2O[C@@H]1CN(C)S(C)(=O)=O`, “inactive”.
As for `C[C@H]1CN([C@@H](C)CO)S(=O)(=O)c2ccc(C#Cc3ccccc3F)cc2O[C@H]1CN(C)C(=O)c1ccc2c(c1)OCO2`, the entry is “inactive”.
